Consider 96 compounds from PubChem BioAssay AID1654 (Sanford-Burnham Center for Chemical Genomics, 2009).

In this experiment the target is Dual specificity protein phosphatase 3 (Homo sapiens) (UniProt P51452). Kind of experiment: VHR1 phosphatase inhibitors, primary screen, biochemical, absorbance, uHTS (AID 1654).
Where [1] appears, read: recombinant VHR phosphatase, pNPP absorbance, at 13.3 µM, stronger effect = higher value.

Structures are written as SMILES. The whole screen tested about 290,000 compounds, of which about 1,500 (0.52%) were called active. Cut-off read from the data, not from the text of the source: active = inhibition above about 50%; inactive = the rest. The sample as a whole holds a higher share of actives than the screen did.

Chain of Dual specificity protein phosphatase 3 (Homo sapiens) (P51452 whole entry, looked up): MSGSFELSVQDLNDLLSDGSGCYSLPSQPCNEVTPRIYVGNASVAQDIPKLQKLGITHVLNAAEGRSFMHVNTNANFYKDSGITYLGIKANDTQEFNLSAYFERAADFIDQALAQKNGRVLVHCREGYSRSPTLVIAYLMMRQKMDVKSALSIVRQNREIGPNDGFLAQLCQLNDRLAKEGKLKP

Take `CN1C2CCC1/C(=C\c1ccccc1Cl)C(=O)/C2=C\c1ccccc1Cl`: the inhibition (usually the relative decrease from the control value, in per cent) under setting [1] was -0.2% (inactive).
Still for that read-out and setting: the same measure for `Cc1ccc(N2CCN(C3=NC(=O)/C(=C\c4cccs4)S3)CC2)cc1`: -10.9% (inactive); for `Cc1ccsc1/C=C1\SC(N2CCOCC2)=NC1=O`: 51% (active); for `CCc1ccc(/C=C2\SC(N3CCOCC3)=NC2=O)cc1`: 19.9% (inactive).
On the same count and under the same terms, to `O=[N+]([O-])c1cc(C(F)(F)F)ccc1NCCc1ccncc1` belongs -7.6% (inactive); to `Cc1cc(C)n2nc(CNS(=O)(=O)c3c(F)c(F)c(F)c(F)c3F)nc2n1`, 51.3% (active).
On the same count and under the same terms, the same measure for `Cc1cc(C)n2nc(C(=O)NC(C)(C)C)nc2n1`: 38.4% (inactive); for `Cc1cc(C)n2nc(SCC(N)=O)nc2n1`: 24.2% (inactive); for `CCOC(=O)c1c(C)[nH]c(C2=NNC(=NC(C)COC)SC2)c1C` (configuration not stated): 8.2% (inactive).
`Cc1ccc2oc(C(=O)N3CCN(C)C[C@@H]3C(C)C)c(C)c2c1`: the inhibition is 80.7% (inactive) (recombinant VHR phosphatase, pNPP absorbance; at 13.3 µM; stronger effect = higher value) and -20.8% (recombinant VHR phosphatase, pNPP absorbance; measured here: average of confirmation repeats; at 13.3 µM; stronger effect = higher value).
In the case of `Cc1ccccc1OCC(=O)NNC(=O)c1cc(S(=O)(=O)N(C)C)ccc1N1CCCC1`, the inhibition under setting [1] was -23.3% (inactive).
Regarding `COCCNC(=O)c1ccc(S(=O)(=O)c2ccc(Cl)cc2)c(NC(C)=O)c1`, the inhibition under setting [1] was 13.8% (inactive).
On the same count and under the same terms, the same measure for `COCCNC(=O)c1snc2ccc(Cl)cc12`: 50% (active); for `COCCNC(=O)c1ccc2c(c1)ncn2-c1ccc(C)c(Cl)c1`: 5.8% (inactive); for `Cc1ccc(C(=O)O/N=C(\N)c2ccccn2)cc1Cl`: 11.4% (inactive).
`CC1CCN(S(=O)(=O)c2ccc(S(=O)(=O)NCc3cccnc3)cc2)CC1`: the inhibition under setting [1] was 40% (inactive).
In the case of `O=S(=O)(NCc1cccnc1)c1ccc(Cl)nc1`, the inhibition under setting [1] is 50.3% (active).
On the same count and under the same terms, the same measure for `O=S(=O)(NCc1cccnc1)c1ccc(Br)s1`: 35.9% (inactive); for `Cc1ccc(NC(=O)CN(C)C(=O)COC(=O)C(C)(C)Oc2ccc(Cl)cc2)cc1`: -4.4% (inactive).
Still for that read-out and setting: the same measure for `CC(=O)OCCN(CCCn1c(-c2ccncc2)nc2ccccc21)c1nc(-c2ccc(C)cc2)cs1`: 9.5% (inactive).
On the same count and under the same terms, the same measure for `COc1ccc(C(CCN(Cc2ccc(OC)c(OC)c2)C(=O)CCl)c2ccccc2)cc1` (configuration not stated): 0.4% (inactive); for `Cc1ccc2c(c1)C(c1ccccc1)N(C(=O)c1ccc(F)cc1)CC(=O)N2` (configuration not stated): 23.9% (inactive).
On to `Cc1ccc(/C=N/NC(=O)CSc2ccccn2)o1`, for which, under setting [1], the inhibition was -2.8% (inactive).
The same measure, in the same setting: the same measure for `Cc1ccc(/C=N/NC(=O)CNC(=O)COc2ccccc2)o1`: 52.9% (active); for `CCOc1ccccc1/C=N/NC(=O)CNC(=O)COc1ccccc1`: 26.2% (inactive); for `CCOc1ccc(C(C(=O)NCCOC)N(CCOC)C(=O)CCC(=O)Nc2ccccn2)cc1` (configuration not stated): 36.3% (inactive).
As to `CCc1ccc(OCC(=O)OC(C)C(=O)NC2CC2)cc1` (configuration not stated), the inhibition under setting [1] is 5% (inactive).
Still for that read-out and setting: the same measure for `CC(=O)c1cccc(NC(=O)C2CCCN2S(=O)(=O)c2cccc3nsnc23)c1` (configuration not stated): 54.2% (active).
Turning to `O=C1/C(=C/c2ccc(F)cc2)SC(=S)N1CCCC(=O)N1CCCCC1CCO` (configuration not stated), under setting [1], the inhibition is 42.6% (inactive).
Consider `Cc1cc(=O)oc2c3c(cc(OCC(=O)NCc4ccccn4)c12)OC(C)(C)CC3`, for which the inhibition under setting [1] is -2.9% (inactive).
Regarding `COc1ccc(OC)c(CNC(=O)Cn2nc(C)c3c(C)n(-c4ccc(C)cc4)nc3c2=O)c1`, under setting [1], the inhibition was -9% (inactive).
For the compound `COCCNC(=O)C1CCN(C(=O)C2CC(=O)N(c3ccc(C)cc3)C2)CC1` (configuration not stated), under setting [1], the inhibition is 50% (active).
Consider `Cc1ccc2c(c1)N(CC(=O)N1CCCC(C)C1)C(=O)CO2` (configuration not stated), for which, under setting [1], the inhibition was 7.4% (inactive).
Same read-out and setting: to `CC1CCN(C(=O)/C(=C\c2ccccc2F)NC(=O)c2ccccc2)CC1` belongs 18.5% (inactive); to `Cn1c(CCNS(=O)(=O)c2ccc(F)cc2)nnc1SCc1cccnc1`, 17% (inactive).
Still for that read-out and setting: to `COC1=C(N2CCOCC2)C(=O)c2ccccc2C1=O` belongs 57.3% (active); to `Cc1cc(N2C(=O)C(O)=C(C(=O)c3ccc(C)o3)C2c2ccc(OCc3ccccc3)cc2)no1` (configuration not stated), 12.3% (inactive); to `Cc1ccccc1Nc1c([N+](=O)[O-])ccc2nonc12`, 17.2% (inactive).
Same read-out and setting: to `O=C(O)c1cc(S(=O)(=O)N(Cc2ccccc2)c2ccccc2)ccc1Cl` belongs 10.4% (inactive); to `COc1cc2c(cc1OC)CN(C(=O)c1cc(S(=O)(=O)N3CCCCC3)ccc1Cl)CC2`, 8.6% (inactive); to `O=C(O)CC(CC(=O)N1CCOCC1)c1ccccc1` (configuration not stated), -12.8% (inactive).
As to `Cc1ccc(S(=O)(=O)N2CCC(C(=O)N[C@@H](C)C(=O)NCc3ccccc3)CC2)cc1`, under setting [1], the inhibition was 1.5% (inactive).
For `Cc1ccc(NC(=S)N(CCCN2CCC(C)CC2)Cc2ccco2)cc1`, under setting [1], the inhibition is 53.6% (active).
As for `N=c1oc2ccccc2cc1C(=O)NCc1ccccc1`, the inhibition under setting [1] was -2.5% (inactive).
Still for that read-out and setting: to `CCOc1ncccc1C(=O)N(CC)CC(=O)Nc1ccc(NC(C)=O)cc1` belongs 1.3% (inactive).
As to `CCc1ccccc1NC(=O)c1ccc2c(c1)CCN2S(C)(=O)=O`, the inhibition under setting [1] was -17.9% (inactive).
The same measure, in the same setting: the same measure for `Cc1cc(C)nc(NS(=O)(=O)c2ccc(N3C(=O)C4CCCCC4C3=O)cc2)n1` (configuration not stated): 57.6% (active); for `COC(=O)c1c(NC(=O)COc2ccc(Cl)cc2Cl)sc2c1CC(C)(C)NC2(C)C`: 7.7% (inactive); for `O=C(C(NS(=O)(=O)c1cccc2nsnc12)c1ccccc1)N1CCN(c2ccccn2)CC1` (configuration not stated): 52.7% (active).
On the same count and under the same terms, to `O=C(/C=C/Nc1ccc(S(=O)(=O)Nc2cnc3ccccc3n2)cc1)c1cccnc1` belongs 16.5% (inactive); to `CCOC(=O)c1ccc2[nH]c3c(c2c1)CCCC3NC=O` (configuration not stated), 5.2% (inactive).
As to `Cc1cc(NC(=O)[C@H](C)NC(=O)c2ccco2)ccc1Br`, under setting [1], the inhibition is 10% (inactive).
On to `CC1CN(C(=S)Nc2ccc(Br)cc2Cl)CC(C)O1` (configuration not stated), for which, under setting [1], the inhibition is 15% (inactive).
On to `Cc1nc(C)c(-c2nnc(-c3cccc(S(=O)(=O)N(C)C)c3)o2)cc1C(=O)NN`, for which, under setting [1], the inhibition is 1% (inactive).
For the compound `NNC(=O)c1nnn(-c2nonc2N)c1CN1CCCC1`, under setting [1], the inhibition is 52.8% (active).
For the compound `CCOC(=O)c1cc(S(=O)(=O)NCCc2ccc(OC)c(OC)c2)cn1C`, the inhibition under setting [1] is 55.6% (active).
Turning to `COc1ccc(N(CC(=O)N2CCOCC2)S(=O)(=O)c2ccccc2)cc1Cl`, the inhibition under setting [1] was 18.1% (inactive).
Turning to `Cc1cc(C)cc(NC(=O)C2CCCN2S(=O)(=O)c2cccc3cccnc23)c1` (configuration not stated), the inhibition under setting [1] was -42.1% (inactive).
For the compound `CN(CC(=O)Nc1c(Cl)cccc1Cl)C(=O)c1ccncc1`, the inhibition under setting [1] was 2.5% (inactive).
The same measure, in the same setting: the same measure for `COC(=O)NNC1=CC(=O)CC(C)(C)C1`: 1.2% (inactive); for `O=C(Nc1nccs1)C1CCCN1S(=O)(=O)c1cccc2cccnc12` (configuration not stated): 56.5% (active).
Same read-out and setting: the same measure for `Cn1nnc(NC(=S)NC(=O)c2ccccc2)n1`: 8.5% (inactive); for `CCOc1ccc(-n2c(SCC(=O)Nc3ccc(OC)cc3)nc3sc4c(c3c2=O)CCN(C)C4)cc1`: 5.3% (inactive).
As for `N#Cc1c(-c2ccccc2)nc(SCc2ccc([N+](=O)[O-])cc2)[nH]c1=O`, the inhibition under setting [1] is 4.1% (inactive).
Same read-out and setting: to `COc1ccc(CCNC(=O)C2CCCN(S(=O)(=O)c3ccc(OC)cc3)C2)cc1` (configuration not stated) belongs -35.9% (inactive); to `COc1cc(S(=O)(=O)N2CCN=C2c2ccccc2)ccc1Cl`, 47.5% (inactive).
Still for that read-out and setting: the same measure for `O=C(O)C1CCC(CNS(=O)(=O)c2ccc(Br)cc2)CC1` (configuration not stated): 13.3% (inactive).
With `COc1cc(C(=O)NCc2ccc(-n3cccc3)cc2)cc(OC)c1OC`, the inhibition under setting [1] is 33.3% (inactive).
With `CCOc1cccc(-c2nnc(SCC(=O)NC3CC3)n2C)c1`, under setting [1], the inhibition was 24% (inactive).
`Cc1cccc(C(=O)N2CCCC(Nc3ccc(C(C)C)cc3)C2)n1` (configuration not stated): the inhibition under setting [1] was 10.8% (inactive).
`Cc1ccc(C2C3=C(Nc4[nH]n(-c5ccccc5)c(=O)c42)c2ccccc2C3=O)cc1` (configuration not stated): under setting [1], the inhibition was 1.7% (inactive).
The same measure, in the same setting: to `CCOC(=O)c1cccc(NC(=O)CCc2nnc3ccc(N4CCOCC4)nn23)c1` belongs 10.4% (inactive); to `CCOc1ccc(CC(=O)NC2CCN(Cc3ccccc3)CC2)cc1`, 51% (active); to `COc1ccc(CN(C)C(=O)c2cc(-c3ccc(C)cc3C)nc3ccccc23)c(OC)c1OC`, -8.1% (inactive).
On the same count and under the same terms, the same measure for `COc1cccc(C(=O)Nc2nnc(S(=O)(=O)N3CCCCC3)s2)c1`: 9.5% (inactive).
Turning to `CCn1c(=O)c(=O)n(CC)c2cc(S(=O)(=O)N3CCc4ccccc43)ccc21`, under setting [1], the inhibition is 50.3% (active).
Still for that read-out and setting: the same measure for `CCCCOP(=O)(c1ccc(N(C)C)cc1)C(O)c1cc(OC)ccc1OC` (configuration not stated): 6.1% (inactive).
Take `COc1ccccc1S(=O)(=O)c1c(C)cc(C)[nH]c1=O`: the inhibition under setting [1] was 8.8% (inactive).
On the same count and under the same terms, the same measure for `CCN(CC)CCNC(=O)Cn1cnc2sc(C)c(S(=O)(=O)N3CCOCC3)c2c1=O`: 57.3% (active); for `Cn1c(SCc2ccc(F)cc2)nnc1-c1ccncc1`: 53% (active).
On the same count and under the same terms, the same measure for `C#CC(CCN1CCCCC1)(OC)c1ccccc1` (configuration not stated): 5.2% (inactive).
Same read-out and setting: the same measure for `Cc1cc(OC(=O)c2ccc(OC(C)C)cc2)c([N+](=O)[O-])c(=O)[nH]1`: -18% (inactive); for `CCOC(=O)c1c(S(=O)(=O)Nc2ccc(CN3CCC(C)CC3)cc2)c(C)n(C)c1C`: -22.3% (inactive).
As to `CCc1ccc(-c2cc(C)no2)cc1S(=O)(=O)NCCc1ccc(S(N)(=O)=O)cc1`, under setting [1], the inhibition was 28% (inactive).
On the same count and under the same terms, to `Cn1c(CCc2ccccc2)nnc1SCC(N)=O` belongs 2.3% (inactive); to `CC(Sc1nnc(-c2ccccc2F)n1C1CC1)C(N)=O` (configuration not stated), 11.3% (inactive).
With `CCOC(=O)CCc1c(C)c2ccc(OCc3nn[nH]n3)c(C)c2oc1=O`, under setting [1], the inhibition is -7.7% (inactive).
With `CCc1nnc(NC(=O)c2cccc(S(=O)(=O)N(C)c3ccc(OC)cc3)c2)s1`, the inhibition under setting [1] is 13.9% (inactive).
`O=C(Nc1ccc(S(=O)(=O)Nc2ccccn2)cc1)c1ccccc1`: under setting [1], the inhibition was 5.4% (inactive).
On the same count and under the same terms, the same measure for `Cc1ccc(NC(=S)N(CCN2CCCCC2)Cc2ccco2)cc1C`: 5.9% (inactive).
For `Cc1c(C(=O)NCCCc2ccccc2)cccc1[N+](=O)[O-]`, under setting [1], the inhibition is 22.5% (inactive).
As to `COc1ccc(S(=O)(=O)N2CCC(C(=O)N3CCCC3)CC2)cc1C`, under setting [1], the inhibition is -11.4% (inactive).
Still for that read-out and setting: the same measure for `COc1ccc(OC)c(NC(=O)C2CCCN2S(=O)(=O)c2cccc3nsnc23)c1` (configuration not stated): 19% (inactive).
Turning to `COc1ccc([N+](=O)[O-])cc1N(CC(=O)Nc1ccccc1C(=O)N1CCOCC1)S(C)(=O)=O`, under setting [1], the inhibition is 29.6% (inactive).
Still for that read-out and setting: to `O=C(CNC(=O)c1cccnc1)N/N=C/c1cc(Br)c(O)c(Br)c1` belongs 52.6% (active); to `CCOC(=O)c1sc2nc(C)[nH]c(=O)c2c1C`, 21.7% (inactive).
